VCAM1 TNFa pot = TNF alpha stimulated VCAM1 expression potentiation. HUVEC TNFa-stimulated VCAM-1 immunofluorescence, high-content imaging; scaled per plate to unstimulated/TNFa-only wells. activation, % at 2 µM. actives 0.19% (n = 93,000);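 active = activation above the screen mean plus 3 SD, with well images confirming the hit on visual review, cut at about 28% in these data, passing the limit was not always enough; inconclusive = activation above that limit but images do not confirm it; inactive = activation not above that limit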;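 also: signal is the number of cytoplasmic VCAM-1 stained grains per positive cell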
VCAM1 pot confirm = enhancers of VCAM1 induction in HUVEC – imaging, triplicate retest, confirmation. shares compounds with VCAM1 TNFa pot. HUVEC TNFa-stimulated VCAM-1 immunofluorescence imaging. activation, % at 2 µM. 230 tested, under 10 active;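 active = activation above 30% in triplicate retests at 2 µM, then confirmed by visual review of the well images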;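 also: scaled per plate between unstimulated and TNFa-stimulated DMSO control wells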
Starred values were filed as active, the others as inactive; u = inconclusive. Shown is part of a subset that was picked to be rich in hits.

SMILES | VCAM1 TNFa pot | others
Cc1cc(C)cc(C(=O)N2CCC(C(N)=O)CC2)c1 | -7.1
CCOC(=O)c1ccc(NC(=O)COc2cc(=O)n(CC)c3ccccc23)cc1 | -0.2
CC(C)Oc1ccc(C2C(C(=O)c3ccco3)=C(O)C(=O)N2CCCN(C)C)cc1 (stereo not given) | -22.7
CC(CO)Nc1nc(SCc2ccccc2)nc2sc3c(c12)CCC3 (stereo not given) | 1.3
CN(C)c1oc(-c2ccccc2Cl)nc1C#N | 41.1* | VCAM1 pot confirm=5.0
COc1cccc(S(=O)(=O)Nc2ccc3sc(C)nc3c2)c1 | 5.1
CC(=O)c1cccc(N(CC(=O)O)S(C)(=O)=O)c1 | 0.5
CC1=CN2C(=NC(=O)CC2(C)C(=O)N(CC(=O)NC2CCCC2)c2ccccc2C)C=C1 (stereo not given) | -7.7
CC(C)Oc1cc(NC(=O)CSCC(=O)Nc2cccc(C(F)(F)F)c2)c(Cl)cc1Cl | -3.8
Cn1c(SCC(=O)Nc2ccccc2)nnc1-c1ccc(NC(=O)CCc2ccccc2)cc1 | 3.3
CCn1nccc1C(=O)Nc1nccs1 | u | VCAM1 pot confirm=-13.0
O=C(NCc1ccco1)c1cc2c(s1)CCCCC2 | 22.2
O=C(NCc1cccs1)C1CCCN1S(=O)(=O)c1ccccc1F (stereo not given) | -3.4
Cc1ccc(C(C)NC(=O)/C(C#N)=C\c2c(C)[nH]c3ccccc23)cc1 (stereo not given) | 51.8* | VCAM1 pot confirm=-14.9
Cc1ccc(-c2cc(=O)[nH]c3ccccc23)cc1 | 18.3
O=c1cc(-c2ccccc2)nc2nc(CCc3ccccc3)[nH]n12 | 47.7* | VCAM1 pot confirm=-9.7
O=C(NCc1ccco1)c1sc2cc(Cl)ccc2c1Cl | 64.3* | VCAM1 pot confirm=-12.8
CC(=O)Oc1ccc2cc(-c3nc4ccccc4n3C)c(=O)oc2c1 | 48.3* | VCAM1 pot confirm=-14.6
Cn1c(/N=C/c2c[nH]c3ccccc23)nc2ccccc21 | -6.4
CC(C)NC1CS(=O)(=O)CC1O (stereo not given) | -100.0
CN(CC(=O)N1CCN(c2ccccc2)CC1)S(=O)(=O)c1cnc[nH]1 | -4.2
Cn1nc(-c2ccc(C(=O)N3CCN(c4ccccc4)CC3)cc2)c2ccccc2c1=O | 10.5
CC1CCN(C(=S)c2ccccc2O)CC1 | -4.9
O=C(c1ccccc1-c1nc(-c2ccc(Cl)cc2)no1)N1CCCC1 | 5.3
CCc1ccc(NC(=O)Cn2c(=O)n(CCCC(=O)NCc3ccco3)c(=O)c3ccccc32)cc1 | u | VCAM1 pot confirm=-15.6
SMILES | VCAM1 TNFa pot | others
O=C(CN1CCCCCC1)Nc1ccc(Br)cc1 | 33.6* | VCAM1 pot confirm=-7.3
CNc1nc(Oc2ccc(=O)n(C)n2)nc(N2CCOCC2)n1 | 8.9
CCOC(=O)c1nnn(CC(=O)N2N=C(c3ccccc3)CC2c2ccccc2)c1C(=O)OCC (stereo not given) | 16.6
COc1ccc(N/C(=N\c2nc(C)cc(C)n2)NC(=O)C(C)C)cc1OC | 2.7
O=C(NC1CCCCC1)C1CCCN1S(=O)(=O)c1cccc2nsnc12 (stereo not given) | -1.2
CN(CCOC(=O)c1ccc2c(c1)OCCO2)Cc1ccccc1 | -21.8
CCNc1nc(NCc2ccccc2)nc(Oc2ccc(=O)[nH]n2)n1 | -4.2
Cc1nnc(NC(=O)CSc2nccn2C)s1 | 6.4
Cc1ccc(S(=O)(=O)NC(C)(C)CSc2nnc(N)s2)cc1 | 3.2
Cc1nc2ccccc2n1CC(O)COC1CCCCC1 (stereo not given) | 3.2
C/C(NC(=O)c1cccs1)=C1\C(=O)C[C@@H]2[C@H]1C2(C)C | 0.6
COCCNC(=O)CN(C(=O)CCC(=O)Nc1cc(C)on1)c1ccccc1C | 4.1
COCCCn1c(-c2ccccc2)nc2ccccc2c1=O | 30.8* | VCAM1 pot confirm=-2.4
O=C(/C=C(\c1ccc(Cl)cc1)n1cncn1)c1ccc(Cl)cc1 | -7.4
Cn1cnnc1SCCNS(=O)(=O)c1ccccc1 | 7.4
CCCn1nnnc1NC(=O)c1cccs1 | -6.4
C/C=C/c1ccc(OCCn2cncn2)c(OC)c1 | -9.8
CCN(CC)S(=O)(=O)c1ccc(NC(=O)C(C)N(c2ccccc2)S(C)(=O)=O)cc1 (stereo not given) | 37.7
CCC(C)N1CCCCC1C(=O)Nc1c(C)cc(C)cc1C (stereo not given) | 17.0
COc1cccc(-c2nnc(SCCC(=O)O)n2C)c1 | 7.2
O=C(Nc1cc(Cl)cc(Cl)c1)C1CCC(=O)N1Cc1ccccc1Cl (stereo not given) | -2.8
Cc1cc(NC(=O)C2CCN(S(=O)(=O)Cc3ccccc3)CC2)ccc1-n1cnnn1 | -10.4
Cn1c(/C=N/n2cnnc2)nc2ccccc21 | u | VCAM1 pot confirm=-6.5
CC(C(N)=O)N1C(=O)C2C3C=CC(C3)C2C1=O (stereo not given) | 1.3
CSc1cccc(NC(=O)c2c(Cl)cnn2C)c1 | -32.6
CCOCC(=O)Nc1nnc(C2CCCCC2)s1 | -20.6
O=C(COC(=O)C1CC(=O)N(c2nc(-c3ccccc3)cs2)C1)c1ccccc1 (stereo not given) | 55.1* | VCAM1 pot confirm=-11.5
O=C(Cn1c(=O)oc2ccccc21)NCc1ccco1 | -4.7
CNc1nc(OCCNC(=O)Nc2ccccc2)nc(N2CCOCC2)n1 | 0.2
